Experimental data reported in PubChem BioAssay AID602257 (NMMLSC, 2012).
Potency and affinity values are given separately. Calls of active or inactive are those of the source. A call without a number means that no potency is given here. The rule behind the calls is not given here.

Assay: yeast V-ATPase proton pumping modulator potency, dose response, S. cerevisiae, pHLuorin, powder set 1 (AID 602257)
Conditions: vacuolar pH, pHLuorin fluorescence; series mostly up to 100 µM

| Compound | outcome |
| --- | --- |
| O=C(c1nc2ccccc2s1)N1CCN(c2nc3ccc(F)cc3s2)CC1 | inactive |
| CS(=O)(=O)c1ccc2nc(N3CCN(C(=O)c4ccc([N+](=O)[O-])o4)CC3)sc2c1 | inactive |
| O=C(c1ccc([N+](=O)[O-])o1)N1CCN(c2nc3ccc(F)cc3s2)CC1 | inactive |
| Cc1cc(C(=O)N2CCN(c3nc4ccc(F)cc4s3)CC2)nn1C | inactive |
| O=C(c1cccs1)N1CCN(c2nc3ccc(F)cc3s2)CC1 | inactive |
| CC(C)(C)C(=O)N1CCN(c2nc3ccc(F)cc3s2)CC1 | inactive |
| O=C(c1ccc(Br)s1)N1CCN(c2nc3ccc(F)cc3s2)CC1 | inactive |
| O=C(c1ccno1)N1CCN(c2nc3ccc(F)cc3s2)CC1 | inactive |
| Cc1cc(C(=O)N2CCN(c3nc4ccc(F)cc4s3)CC2)on1 | inactive |
| Cc1cc(C(=O)N2CCN(c3nc4ccc(F)cc4s3)CC2)n(C)n1 | inactive |
| O=C(c1cnccn1)N1CCN(c2nc3ccc(F)cc3s2)CC1 | inactive |
| O=C(C1CCCCC1)N1CCN(c2nc3ccc(F)cc3s2)CC1 | inactive |
| COc1ccc2nc(N3CCN(C(=O)c4ccc([N+](=O)[O-])o4)CC3)sc2c1 | inactive |
| CS(=O)(=O)c1cccc2sc(N3CCN(C(=O)c4ccc([N+](=O)[O-])o4)CC3)nc12 | inactive |
| O=C(C1CC1)N1CCN(c2nc3ccc(F)cc3s2)CC1 | inactive |
| Cc1cc(C(=O)N2CCN(c3nc4ccc(F)cc4s3)CC2)no1 | inactive |
| O=C(c1ccco1)N1CCN(c2nc3ccc(F)cc3s2)CC1 | inactive |
| O=C(c1ccc([N+](=O)[O-])o1)N1CCN(c2ccccn2)CC1 | inactive |
| O=C(c1ccc(Cl)s1)N1CCN(c2nc3ccc(F)cc3s2)CC1 | inactive |
| O=C(c1ccc([N+](=O)[O-])o1)N1CCN(c2nccs2)CC1 | inactive |
